In the supplement of paper PMC10849652:
Of roughly 7,900 targets only a part is listed; those with a hit were picked by preference. About 0.6% of all pairs of compound and target were hits. Values without a mark were called inactive.

Key:
Experiment in all cases: log2 fold change, soluble protein after heating vs DMSO (PISA); higher = thermal stabilisation; K562 cells, 10 uM, 30 min; active = over 0.2 and 3.5 SD of the protein, either way, in both replicates (recomputed)
[1] = compound: CC[C@@H]1C(=O)N(C)c2cnc(Nc3ccc(C(=O)NC4CCN(C)CC4)cc3OC)nc2N1C1CCCC1
How it was run: (§1)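 K562 cells at 2×10^6 cells/mL were treated for 30 min with 10 μM compound, and aliquots were heated for 3 min over 48°C-58°C before pooling. Extraction used PBS with 0.5% NP-40 at 4°C, and soluble protein was the supernatant after 21,000xg for 90 min, measured by TMTpro 16plex LC-MS/MS with channel sums equalised. Thermal stability values, relative to control samples and from duplicates, are log2 fold changes.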

[2] = compound: CC[C@@H]1C(=O)N(C)c2cnc(Nc3ccc(C(=O)N[C@H]4CC[C@H](N5CCN(CC6CC6)CC5)CC4)cc3OC)nc2N1C(C)C [volasertib]
How it was run: as §1

[3] = compound: CC[C@H](C)N1C=C(C2=C(C=C(C=C21)C3=CN=C(C=C3)N4CCNCC4)C(=O)NCC5=C(C=C(NC5=O)C)C)C
How it was run: as §1

[4] = compound: CC[C@H](C)[C@@H](C(=O)N[C@@H]([C@@H](C)O)C(=O)N[C@@H](CC(C)C)C(=O)[C@]1(CO1)C)NC(=O)[C@H]([C@@H](C)CC)N(C)C(=O)C [epoxomicin]
How it was run: as §1

[5] = compound: CCn1c(C(=O)N(C2CC2)C2CC2)cc2c3c(ncn3C)c(Nc3cc(C)n(C)n3)nc21
How it was run: as §1

[6] = compound: CCn1cc(-c2ccnc3[nH]c(-c4cccc(CN(C)C)c4)cc23)c(-c2ccc(NC(=O)N(C)C)cc2)n1
How it was run: as §1

[7] = compound: CN(C)CC(=O)Nc1ccc2[nH]c(=O)c3ccccc3c2c1
How it was run: as §1

[8] = compound: CN(CCOC1=CC=C(C=C1)C[C@H]2C(=O)NC(=O)S2)C3=CC=CC=N3 (racemic) [rosiglitazone]
How it was run: as §1

[9] = compound: CN1C2=C(C3=C1C(=O)N(N=C3)CC4=CC(=CC=C4)N)SC(=C2)S(=O)C
How it was run: as §1

[10] = compound: CN1CCC(CNc2ccc3ncc(-c4cccc(OC(F)(F)F)c4)n3n2)CC1
How it was run: as §1

[11] = compound: CN1CCN(CCOc2cc(OC3CCOCC3)c3c(Nc4c(Cl)ccc5c4OCO5)ncnc3c2)CC1 [saracatinib]
How it was run: as §1

[12] = compound: CN1CCN(c2nc(C3=C(c4c[nH]c5ccccc45)C(=O)NC3=O)c3ccccc3n2)CC1 [sotrastaurin]
How it was run: as §1

[13] = compound: CN1CC[C@H](c2c(O)cc(O)c3c(=O)cc(-c4ccccc4Cl)oc23)[C@H](O)C1 [alvocidib]
How it was run: as §1

[14] = compound: CN1CCc2c(c3ccccc3n2Cc2ccc(C(=O)NO)cc2)C1 [Tubastatin A]
How it was run: as §1

[15] = compound: CNC(=O)C1=CC=CC=C1NC2=NC(=NC=C2Cl)NC3=C(C=C(C=C3)N4CCOCC4)OC
How it was run: as §1

[16] = compound: CNC(=O)c1ccc(Nc2ncc(C(F)(F)F)c(NCc3nccnc3N(C)S(C)(=O)=O)n2)cc1 [defactinib]
How it was run: as §1

[17] = compound: CNCc1ccc(-c2[nH]c3cc(F)cc4c3c2CCNC4=O)cc1 [rucaparib]
How it was run: as §1

[18] = compound: CNc1nc(-c2ccc3c(N)n[nH]c3c2)cc(N2C[C@@H](C(=O)NC3CCCCC3)CC[C@H]2C)n1
How it was run: as §1

[19] = compound: COC(=O)N[C@@H](C)CNc1nccc(-c2cn(C(C)C)nc2-c2cc(Cl)cc(NS(C)(=O)=O)c2F)n1 [encorafenib]
How it was run: as §1

[20] = compound: COC(=O)[C@H](CCSC)NC(=O)C1=C(C=C(C=C1)NC[C@H](CS)N)C2=CC=CC=C2
How it was run: as §1

Sequence of UniProt P62879 (P62879 whole entry, looked up): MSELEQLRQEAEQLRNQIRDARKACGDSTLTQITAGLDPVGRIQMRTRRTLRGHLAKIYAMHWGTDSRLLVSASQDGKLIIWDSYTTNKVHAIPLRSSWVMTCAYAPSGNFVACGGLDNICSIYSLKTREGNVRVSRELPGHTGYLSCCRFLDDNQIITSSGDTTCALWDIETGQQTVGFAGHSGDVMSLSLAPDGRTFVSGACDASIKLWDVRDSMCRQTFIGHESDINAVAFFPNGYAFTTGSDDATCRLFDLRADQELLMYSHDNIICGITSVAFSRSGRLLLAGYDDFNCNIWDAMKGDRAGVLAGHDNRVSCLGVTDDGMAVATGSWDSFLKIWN
Sequence of UniProt P02008 (P02008 whole entry, looked up): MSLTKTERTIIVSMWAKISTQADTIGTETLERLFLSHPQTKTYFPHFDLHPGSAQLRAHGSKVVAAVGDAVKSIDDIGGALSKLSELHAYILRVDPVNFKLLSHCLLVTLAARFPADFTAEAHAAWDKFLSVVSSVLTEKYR
Sequence of UniProt Q9NVI1 (Q9NVI1 whole entry, looked up): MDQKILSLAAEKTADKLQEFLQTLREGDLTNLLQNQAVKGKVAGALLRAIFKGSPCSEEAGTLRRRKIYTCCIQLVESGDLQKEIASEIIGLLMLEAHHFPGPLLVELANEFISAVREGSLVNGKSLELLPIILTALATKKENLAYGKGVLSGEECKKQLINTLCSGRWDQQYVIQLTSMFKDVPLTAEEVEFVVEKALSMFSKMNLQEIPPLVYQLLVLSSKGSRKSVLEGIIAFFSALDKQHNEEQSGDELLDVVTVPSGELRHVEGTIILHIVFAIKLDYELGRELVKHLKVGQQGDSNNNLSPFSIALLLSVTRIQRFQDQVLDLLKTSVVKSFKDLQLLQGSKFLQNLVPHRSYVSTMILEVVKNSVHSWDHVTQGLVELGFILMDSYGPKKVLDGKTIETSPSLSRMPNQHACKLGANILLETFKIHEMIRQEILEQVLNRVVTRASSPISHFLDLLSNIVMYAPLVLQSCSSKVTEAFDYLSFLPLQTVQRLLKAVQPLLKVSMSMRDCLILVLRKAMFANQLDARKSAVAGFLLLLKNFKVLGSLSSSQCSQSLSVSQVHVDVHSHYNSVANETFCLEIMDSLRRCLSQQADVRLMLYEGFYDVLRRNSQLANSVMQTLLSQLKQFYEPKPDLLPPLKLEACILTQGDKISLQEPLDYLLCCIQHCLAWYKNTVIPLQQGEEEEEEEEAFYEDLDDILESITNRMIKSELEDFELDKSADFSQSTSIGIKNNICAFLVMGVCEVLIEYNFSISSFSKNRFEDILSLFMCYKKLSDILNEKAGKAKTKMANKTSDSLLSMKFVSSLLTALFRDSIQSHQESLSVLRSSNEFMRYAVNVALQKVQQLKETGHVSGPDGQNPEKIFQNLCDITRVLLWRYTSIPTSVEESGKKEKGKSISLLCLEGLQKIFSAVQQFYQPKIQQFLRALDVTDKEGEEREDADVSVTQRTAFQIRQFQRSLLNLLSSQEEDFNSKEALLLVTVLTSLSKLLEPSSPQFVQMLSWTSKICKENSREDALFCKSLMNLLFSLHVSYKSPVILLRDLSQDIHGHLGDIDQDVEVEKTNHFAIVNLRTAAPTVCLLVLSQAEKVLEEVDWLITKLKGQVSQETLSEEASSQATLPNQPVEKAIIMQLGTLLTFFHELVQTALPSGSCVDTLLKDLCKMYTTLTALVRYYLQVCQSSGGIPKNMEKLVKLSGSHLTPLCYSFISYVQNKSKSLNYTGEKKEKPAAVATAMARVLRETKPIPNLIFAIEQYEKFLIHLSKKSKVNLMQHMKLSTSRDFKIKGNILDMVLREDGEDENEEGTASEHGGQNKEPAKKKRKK
Sequence of UniProt O15228 (O15228 whole entry, looked up): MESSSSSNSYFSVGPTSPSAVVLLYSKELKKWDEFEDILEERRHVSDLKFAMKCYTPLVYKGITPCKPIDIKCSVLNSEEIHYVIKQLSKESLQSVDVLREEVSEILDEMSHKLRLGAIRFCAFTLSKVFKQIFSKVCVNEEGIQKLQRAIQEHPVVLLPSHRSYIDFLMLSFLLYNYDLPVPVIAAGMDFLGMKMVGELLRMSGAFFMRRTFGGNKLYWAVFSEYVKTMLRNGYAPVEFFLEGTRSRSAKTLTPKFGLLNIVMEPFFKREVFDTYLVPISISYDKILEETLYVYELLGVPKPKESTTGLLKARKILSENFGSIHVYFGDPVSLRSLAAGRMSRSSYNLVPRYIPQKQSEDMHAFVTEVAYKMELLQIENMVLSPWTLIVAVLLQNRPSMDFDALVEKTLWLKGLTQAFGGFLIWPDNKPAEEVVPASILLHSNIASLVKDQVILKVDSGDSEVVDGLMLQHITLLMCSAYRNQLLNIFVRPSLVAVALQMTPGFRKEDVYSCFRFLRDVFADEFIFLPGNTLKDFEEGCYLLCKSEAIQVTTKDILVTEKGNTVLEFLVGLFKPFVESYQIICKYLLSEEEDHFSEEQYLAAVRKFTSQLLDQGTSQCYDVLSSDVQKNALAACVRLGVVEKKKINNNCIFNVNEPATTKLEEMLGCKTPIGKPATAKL
Sequence of UniProt P49356 (P49356 whole entry, looked up): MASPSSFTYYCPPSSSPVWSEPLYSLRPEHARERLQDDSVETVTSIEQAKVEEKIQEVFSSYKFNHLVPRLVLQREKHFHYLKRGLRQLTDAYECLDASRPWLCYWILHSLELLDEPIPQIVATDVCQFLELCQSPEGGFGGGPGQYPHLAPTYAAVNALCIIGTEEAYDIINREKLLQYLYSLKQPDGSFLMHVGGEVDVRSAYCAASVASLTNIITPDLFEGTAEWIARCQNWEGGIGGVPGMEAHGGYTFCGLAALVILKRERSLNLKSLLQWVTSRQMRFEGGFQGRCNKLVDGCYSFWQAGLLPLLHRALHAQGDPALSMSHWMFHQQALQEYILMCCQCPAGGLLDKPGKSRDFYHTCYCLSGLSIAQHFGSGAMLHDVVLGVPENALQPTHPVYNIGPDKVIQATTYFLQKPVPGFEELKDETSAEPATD
Sequence of UniProt P0C0S5 (P0C0S5 whole entry, looked up): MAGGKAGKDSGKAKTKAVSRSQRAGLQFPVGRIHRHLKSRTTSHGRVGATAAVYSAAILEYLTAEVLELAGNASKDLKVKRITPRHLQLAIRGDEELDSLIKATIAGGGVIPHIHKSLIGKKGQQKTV
Sequence of UniProt P08754 (P08754 whole entry, looked up): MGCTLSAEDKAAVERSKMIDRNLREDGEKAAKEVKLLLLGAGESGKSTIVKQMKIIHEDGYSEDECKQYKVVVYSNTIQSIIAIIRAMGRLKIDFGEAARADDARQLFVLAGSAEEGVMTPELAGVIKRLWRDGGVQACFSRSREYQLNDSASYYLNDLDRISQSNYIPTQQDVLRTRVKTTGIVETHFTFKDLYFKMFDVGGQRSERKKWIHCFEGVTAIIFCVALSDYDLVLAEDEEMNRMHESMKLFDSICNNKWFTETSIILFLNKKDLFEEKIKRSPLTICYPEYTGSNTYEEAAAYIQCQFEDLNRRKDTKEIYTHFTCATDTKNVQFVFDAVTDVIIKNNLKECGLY
Sequence of UniProt Q7Z4Q2 (Q7Z4Q2 whole entry, looked up): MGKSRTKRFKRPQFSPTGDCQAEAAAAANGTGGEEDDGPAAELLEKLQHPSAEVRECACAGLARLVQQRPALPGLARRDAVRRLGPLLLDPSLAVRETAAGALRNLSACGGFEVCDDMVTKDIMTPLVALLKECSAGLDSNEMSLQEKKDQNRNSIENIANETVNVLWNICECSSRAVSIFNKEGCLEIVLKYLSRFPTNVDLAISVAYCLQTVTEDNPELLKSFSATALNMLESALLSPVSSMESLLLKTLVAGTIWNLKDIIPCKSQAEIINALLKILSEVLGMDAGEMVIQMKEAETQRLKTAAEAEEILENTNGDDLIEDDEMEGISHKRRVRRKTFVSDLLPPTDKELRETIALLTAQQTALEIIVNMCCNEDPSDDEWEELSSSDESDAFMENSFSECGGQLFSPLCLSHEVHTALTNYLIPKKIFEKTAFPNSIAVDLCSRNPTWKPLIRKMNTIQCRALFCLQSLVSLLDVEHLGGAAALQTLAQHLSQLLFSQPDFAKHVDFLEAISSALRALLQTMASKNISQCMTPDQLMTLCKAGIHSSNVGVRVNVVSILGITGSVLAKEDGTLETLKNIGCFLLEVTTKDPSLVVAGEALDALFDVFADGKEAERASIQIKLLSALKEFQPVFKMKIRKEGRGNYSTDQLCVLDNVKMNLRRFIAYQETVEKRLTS
Sequence of UniProt Q9BUP3 (Q9BUP3 whole entry, looked up): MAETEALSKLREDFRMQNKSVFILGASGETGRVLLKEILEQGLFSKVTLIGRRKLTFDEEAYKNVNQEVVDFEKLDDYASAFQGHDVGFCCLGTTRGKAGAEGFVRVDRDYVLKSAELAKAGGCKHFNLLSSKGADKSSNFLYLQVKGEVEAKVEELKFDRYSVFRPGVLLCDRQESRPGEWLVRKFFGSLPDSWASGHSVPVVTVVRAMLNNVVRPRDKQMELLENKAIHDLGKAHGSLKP
Sequence of UniProt P31150 (P31150 whole entry, looked up): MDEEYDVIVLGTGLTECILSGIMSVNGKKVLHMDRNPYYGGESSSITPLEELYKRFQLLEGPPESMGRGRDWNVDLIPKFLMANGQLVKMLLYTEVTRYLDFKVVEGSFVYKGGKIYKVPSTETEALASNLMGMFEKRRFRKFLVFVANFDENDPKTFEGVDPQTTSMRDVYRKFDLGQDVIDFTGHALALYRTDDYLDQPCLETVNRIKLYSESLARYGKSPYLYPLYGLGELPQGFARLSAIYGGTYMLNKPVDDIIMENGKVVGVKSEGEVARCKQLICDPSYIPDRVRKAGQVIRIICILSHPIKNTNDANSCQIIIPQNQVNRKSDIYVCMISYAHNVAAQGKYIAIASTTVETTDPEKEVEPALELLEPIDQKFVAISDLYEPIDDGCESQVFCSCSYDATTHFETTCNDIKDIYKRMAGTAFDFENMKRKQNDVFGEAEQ
Sequence of UniProt P23434 (P23434 whole entry, looked up): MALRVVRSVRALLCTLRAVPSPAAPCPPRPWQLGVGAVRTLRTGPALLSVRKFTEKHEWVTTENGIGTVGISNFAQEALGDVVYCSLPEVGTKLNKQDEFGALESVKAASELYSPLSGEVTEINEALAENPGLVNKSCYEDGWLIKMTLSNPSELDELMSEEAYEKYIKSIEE

Row | Target | log2 fold change [1] | log2 fold change [2] | log2 fold change [3] | log2 fold change [4] | log2 fold change [5] | log2 fold change [6] | log2 fold change [7] | log2 fold change [8] | log2 fold change [9] | log2 fold change [10] | log2 fold change [11] | log2 fold change [12] | log2 fold change [13] | log2 fold change [14] | log2 fold change [15] | log2 fold change [16] | log2 fold change [17] | log2 fold change [18] | log2 fold change [19] | log2 fold change [20]
1 | GALNT1 (UniProt Q10472) | -0.06 | -0.218 (active) | -0.011 | -0.068 | -0.005 | -0.041 | -0.011 | 0.003 | -0.074 | 0.106 | -0.026 | 0.03 | -0.005 | 0.064 | 0.039 | -0.046 | 0.008 | -0.047 | -0.037 | -0.005
2 | HEATR3 (UniProt Q7Z4Q2) | -0.308 | -0.36 (active) | 0.033 | 0.039 | -0.051 | 0.276 | 0.058 | 0.059 | 0.007 | -0.34 | -0.045 | -0.167 | -0.128 | 0.109 | -0.054 | -0.048 | 0.081 | -0.006 | -0.028 | -0.006
3 | GNPAT (UniProt O15228) | -0.065 | -0.149 | -0.02 | 0.04 | 0.044 | -0.066 | -0.027 | 0.066 | -0.084 | -0.354 (active) | 0.01 | 0.077 | -0.073 | -0.047 | 0.045 | -0.035 | -0.06 | -0.041 | 0.001 | -0.027
4 | GNAI3 (UniProt P08754) | 0.089 | 0.147 | -0.011 | 0.014 | 0.036 | -0.071 | -0.012 | -0.101 | -0.046 | 0.075 | 0.063 | -0.011 | -0.02 | 0.046 | 0.093 | -0.041 | -0.009 | 0.025 | -0.004 | -0.003
5 | FNTB (UniProt P49356) | 0.948 (active) | 0.707 (active) | 0.01 | 0.044 | -0.006 | -0.212 | 0.02 | 0.062 | -0.055 | -0.088 | 0.046 | 0.346 | -0.113 | 0.017 | -0.036 | 0.095 | 0.02 | -0.007 | -0.016 | 0.974 (active)
6 | HSPA8 (UniProt P11142) | 0.001 | 0.113 | -0.007 | 0.008 | 0.012 | -0.002 | -0.037 | -0.019 | -0.034 | 0.079 | 0.067 | 0.007 | 0.01 | -0.019 | 0.139 | 0.006 | -0.029 | -0.002 | -0.009 | 0.042
7 | H2AZ1 (UniProt P0C0S5) | 0 | 0.065 | -0.084 | -0.311 | 0.054 | 0.103 | -0.071 | -0.052 | 0.435 | 0.026 | -0.082 | 0.067 | 0.093 | -0.017 | -0.102 | 0.259 | 0.396 | -0.014 | 0.107 | 0.105
8 | HBZ (UniProt P02008) | 0.03 | -0.065 | -0.026 | 0.288 (active) | 0.061 | -0.021 | 0.019 | -0.005 | -0.012 | 0.016 | 0.022 | 0.03 | 0.036 | 0 | -0.041 | 0.011 | -0.026 | -0.006 | -0.004 | -0.025
9 | FNTA (UniProt P49354) | 0.123 | 0.362 (active) | 0.006 | 0.019 | 0.032 | -0.074 | 0.012 | 0.036 | -0.03 | 0.015 | 0.084 | 0.141 | -0.006 | -0.068 | -0.028 | 0.019 | -0.243 | -0.016 | -0.239 | 0.561 (active)
10 | FANCI (UniProt Q9NVI1) | -0.277 (active) | -0.159 | 0.127 | -0.077 | -0.022 | -0.093 | 0.072 | 0.066 | -0.013 | -0.188 | -0.022 | -0.099 | -0.13 | -0.103 | -0.111 | -0.179 | 0.041 | -0.002 | 0.003 | -0.02
11 | GCSH (UniProt P23434) | 0.055 | 0.065 | -0.078 | 0.005 | 0.05 | 0.023 | 0.028 | 0.053 | 0.012 | -0.338 (active) | -0.024 | 0.057 | 0.009 | -0.017 | 0.021 | -0.01 | -0.012 | -0.004 | -0.028 | -0.008
12 | GNB2 (UniProt P62879) | 0.122 | 0.103 | 0.003 | 0.046 | -0.01 | -0.023 | -0.042 | -0.01 | -0.079 | 0.3 (active) | -0.033 | 0.019 | 0.001 | 0.015 | -0.002 | -0.028 | -0.004 | 0.039 | 0.005 | -0.065
13 | HMGN2 (UniProt P05204) | -0.083 | 0.073 | -0.109 | -0.082 | 0.054 | -0.041 | -0.081 | -0.041 | 0.02 | 0.071 | -0.138 | 0.156 | 0.069 | -0.05 | 0.026 | 0.046 | 0.13 | 0.075 | -0.091 | 0.013
14 | HTATIP2 isoform 3 (UniProt Q9BUP3) | -0.029 | -0.168 | 0.035 | 0.008 | 0.02 | -0.013 | 0.009 | -0.025 | -0.016 | -0.148 | -0.016 | 0.023 | -0.113 | -0.009 | -0.001 | -0.065 | 0.023 | 0.022 | 0.01 | -0.016
15 | GDI1 (UniProt P31150) | 0.018 | 0.113 | 0.025 | 0.022 | -0.031 | -0.068 | -0.015 | 0.027 | -0.082 | 0.008 | 0.017 | 0.012 | -0.067 | -0.025 | 0.012 | -0.046 | -0.042 | -0.015 | 0.006 | 0.009
16 | HP1BP3 (UniProt Q5SSJ5) | 0.122 | 0.054 | -0.11 | -0.016 | -0.015 | 0.013 | 0.046 | -0.037 | 0.126 | 0.038 | -0.045 | -0.071 | 0.039 | 0.06 | -0.045 | 0.227 | -0.041 | -0.001 | 0.075 | -0.098
